# Sampled rows, rich in hits. Any-hit rate of the full collection: about 9%.
# HP1b binding inh: HP1-beta chromodomain-methylated histone interaction inhibition; P83916; AlphaScreen HP1-beta / biotin-H3K9me3 peptide binding; Potency, µM (top dose mostly 114 µM), for the others: at the top dose activity change, negative = inhibition, most hits filed as inhibitors; 0.56% of 390,000 active; note: nearly all actives have a fitted effect of over 70% in size
# Target sequence (P83916 whole entry, looked up): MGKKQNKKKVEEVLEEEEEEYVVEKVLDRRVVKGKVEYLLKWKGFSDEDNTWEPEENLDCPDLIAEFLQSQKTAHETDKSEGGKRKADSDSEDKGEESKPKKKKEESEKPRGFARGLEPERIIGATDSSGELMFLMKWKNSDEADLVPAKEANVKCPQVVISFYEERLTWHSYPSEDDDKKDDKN
#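 AlphaScreen: HP1-beta (50 nM) preformed 30 min with biotin-H3(1-18)K9me3 peptide (50 nM) in PBS pH 7.4, 0.01% Tween-20. Compound added for 30 min at RT, then streptavidin donor/nickel chelate acceptor beads (10 ug/mL) for 30 min.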
# ALOX12 inh: inhibitors of human 12S-lipoxygenase ALOX12 | purified 12hLO, xylenol orange hydroperoxide absorbance | AID 1671190 | P18054 | 1.1% of 580,000 active | Potency, µM (top dose mostly 108 µM), without a hit: top-dose activity change, negative = inhibition, hits mostly inhibitors; note: % is set by controls: 0 for no effect and ±100 for the full control effect
#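 Purified human 12hLO at 150 nM in 25 mM Hepes, 0.01% Triton X-100, pH 7.0, preincubated 15 min at room temperature with compound. Reaction started with 40 uM arachidonic acid, 30 min at room temperature. Hydroperoxide measured by Fe-xylenol orange, 573/405 nm absorbance ratio.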
# PLK1 PBD block: PLK1 (human) polo-box domain binding inhibition. AID 720504. P53350. 2.8% of 360,000 active. Plk1 PBD binding of FITC phosphopeptide, fluorescence polarization. Potency, µM, inactives show max response, negative = inhibition, hits mostly inhibitors; note: series mostly up to about 57 µM; % is set by controls: 0 for no effect and ±100 for the full control effect; nearly all actives have a fitted effect of over 65% in size
# JMJD2A Tudor: JMJD2A Tudor domain (human) inhibition | O75164 | AlphaScreen JMJD2A-Tudor / H3K4me3 peptide binding | 4.4% of 390,000 active | AID 504339 | Potency, µM (top dose mostly 114 µM), inactives show at the highest dose activity change, negative = inhibition, actives largely listed as inhibitors; note: % is set by controls: 0 for no effect and ±100 for the full control effect; nearly all actives have a fitted effect of over 50% in size
# G9a block: G9a (human) methyltransferase inhibition | G9a H3K9 monomethylation, AlphaScreen, 2 h | Potency, µM (highest dose often 102 µM), for the others: at the top dose activity, negative = inhibition, hits mostly inhibitors | Q96KQ7 | 8.8% of 350,000 active | AID 504332; note: % is set by controls: 0 for no effect and ±100 for the full control effect; nearly all actives have a fitted effect of over 75% in size
# Target sequence (Q96KQ7 913-1193 limits assumed): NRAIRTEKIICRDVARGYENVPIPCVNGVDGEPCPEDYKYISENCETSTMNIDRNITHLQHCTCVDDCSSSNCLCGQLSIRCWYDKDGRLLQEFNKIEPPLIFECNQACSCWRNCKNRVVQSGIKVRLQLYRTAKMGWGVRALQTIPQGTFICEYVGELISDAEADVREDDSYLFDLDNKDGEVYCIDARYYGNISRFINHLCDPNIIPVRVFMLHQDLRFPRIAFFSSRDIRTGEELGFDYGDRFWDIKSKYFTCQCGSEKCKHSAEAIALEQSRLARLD
#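 Compounds were preincubated with 20 nM G9a for 15 min, after which biotinylated H3K9 peptide (500 nM) and SAM (20 uM) started a 2 h room-temperature reaction. Monomethylated product was quantified by antibody-based AlphaScreen chemiluminescence.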
# BAZ2B inh: inhibitors of human BAZ2B bromodomain | Q9UIF8 | AlphaScreen BAZ2B-H3K14Ac peptide displacement | Potency, µM (series often up to 114 µM), for inactives: top-dose activity change, negative = inhibition, usual class: inhibitors | 4.4% of 360,000 active | AID 504333; note: % is set by controls: 0 for no effect and ±100 for the full control effect; nearly all actives have a fitted effect of over 60% in size
#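 Protein-peptide AlphaScreen: BAZ2B 50 nM, b-H3K14Ac 50 nM, 1x PBS pH 7.4 + 0.01% Tween-20. Preincubation 30 min RT; cpd 30 min RT (top 110 uM); beads 20 min RT, light-protected.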
# An asterisk follows results filed as active; i = inactive; ? = inconclusive; . = no result shown; ! = not confirmed by another sample; [ ] = another dose, or the depositor's remark. Calls come from the whole dose curve; as a rule, active = well fitted curve in the direction sought with a large enough effect; inconclusive = small, poorly fitted or top-dose-only effect, or another doubt; inactive = no such curve, though single readings can be large; an effect the other way counts as inactive or inconclusive. Potency is the fitted concentration of half-maximal effect.
SMILES,HP1b binding inh,ALOX12 inh,PLK1 PBD block,JMJD2A Tudor,G9a block,BAZ2B inh
O=C(NN1CCOCC1)c1ccc(Cl)cc1Cl,40.1%,25.9%,-11.6%,-1.3%,.,.
COc1ccc(/C=N/Nc2nc(-c3ccc(C)cc3)c(NC(C)=O)s2)cc1,?,?,-12.5%,56.2µM*,10µM*,?
CCC(C)(C)C1CCC2(CC1)NC(=S)N(c1ccccc1)N2 (stereo not given),38.9%,?,-9.4%,-23.3%,8.91µM*,?
CN=c1scc(C)n1/N=C/c1ccc(O)c(O)c1O,?,-15.5%,6.7µM*,50.1µM*,?,25.1µM*
Nc1nc(SCC(=O)c2cccc([N+](=O)[O-])c2)n[nH]1,10.5%,-14.1%,?,-11.6%,2.51µM*,-27.2%
CC1=CC(C)(C)n2c(O)c(N=N)c3cc(C)cc1c32,?,-19.8%,-0.3%,50.1µM*,?,44.7µM*
COc1cccc(-c2cn3nc(C)c(C)nc3n2)c1,49.0%,45.4%,0.1%,-17.1%,20µM*,12.1%
c1ccc(-c2ccc(SCc3cccnc3)nn2)nc1,12.6%,?,0.5%,?,11.5%,3.16µM*
COc1ccc(S(=O)(=O)NCCSC(C)(C)C)cc1Cl,23.0%,-15.3%,4.1%,-6.3%,4.9%[12.7 µM],11.2%
CCOc1ccc(CNC(=O)C(C)n2ncn3cccc3c2=O)cc1 (stereo not given),42.5%,-21.3%,.,3.3%,-29.6%[59 µM],-1.2%
Oc1ccc(C(=S)N2CCN(c3cccc(Cl)c3)CC2)cc1,?,?,8.44µM*,56.2µM*,5.01µM*,39.8µM*
Cc1ccc2c(c1)-c1c(ssc1=S)C(C)(C)N2C(=O)CSC1=NCCS1,?,-9.8%,-2.2%,5.01µM*,?,8.91µM*
CC(C)C(=O)N1Cc2ccccc2NC(=O)C12CCNC2 (stereo not given),.,5.0%[12.5 µM],.,.,.,.
CNS(=O)(=O)c1cccc(C(=O)Nc2cccc(Cl)c2)c1,19.5%,0.0%,-16.3%,3.5%,?,5.7%
COc1ccc(OC)c(N/C=C/C(=O)c2ccc(OC)c(OC)c2)c1,40.3%,14.7%,-6.4%,-5.0%,1.8%,1.2%
CN1c2ncccc2CN(Cc2ccccc2O)CC[C@H]1CO,.,13.5%[176 µM],.,.,.,.
CCc1n[nH]c(=S)n1/N=C/c1c(O)ccc2ccccc12,36.8%,-7.0%,-13.4%,14.1µM*,?,-23.9%
CCOC(=O)CSc1nc(N)c(C(=O)Nc2ccc(N(C)C)cc2)s1,?,-24.1%,-6.1%,39.8µM*,15.8µM*,50.1µM*
O=C(Cc1cccc(F)c1)N1CCC2(CC1)NC(=O)N(c1cccc(F)c1)N2,.,6.31µM*,.,.,.,.
O=[N+]([O-])c1cc(S(=O)(=O)NC2=NCCCCC2)ccc1NCC1CCCCC1,-14.1%,0.8%,7.8%,44.7µM*,44.7µM*,.
CCCC12CN3CC(C)(CN(C1)C3c1cc(Br)ccc1OCC)C2=O (stereo not given),.,27.4%,.,.,.,.
COC(=O)c1c(OC)cc2c(c1C)Oc1c(Cl)c(O)c(Cl)c(C)c1C(=O)O2,.,7.1%,.,.,-43.8%[2.33 µM],.
CC1(C(=O)NS(=O)(=O)c2cccc(OC(F)F)c2)CCN1C(=O)c1ccccc1 (stereo not given),.,?,-2.4%,.,.,.
CCn1c(-c2ccc(Cl)cc2)n[nH]c1=S,-3.4%,?,-18.6%,5.01µM*,1.26µM*,3.0%
COc1ccc(-n2nc(C3CCN(C(=O)c4cccc(OC)c4)CC3)[nH]c2=O)cc1,.,1.3%,.,.,.,.
SMILES,HP1b binding inh,ALOX12 inh,PLK1 PBD block,JMJD2A Tudor,G9a block,BAZ2B inh
NC(=O)C1CCN(C(=O)c2ccc3ncsc3c2)CC1,.,16.8%,1.4%,.,.,.
CC(=O)C1=C(C)OC(N)=C(C#N)C1c1cccc([N+](=O)[O-])c1 (stereo not given),7.1%,-18.4%,?,-13.5%[11.4 µM],44.7µM*,-34.3%
CCOC(=O)C1=C(C)N=c2s/c(=C/c3ccc(OCC(=O)O)cc3)c(=O)n2C1c1cc(OC)c(OC)c(OC)c1 (stereo not given),9.7%,?,-9.3%,-26.5%,.,-37.2%
N#CC1=C(N)Oc2cc(O)c(Cl)cc2C1c1cccnc1 (stereo not given),1.8%,-15.4%,-28.4%,-11.3%,31.6µM*,-14.3%
CCCCN(C(=O)CCCSc1nc2ccccc2[nH]1)c1c(N)n(Cc2ccccc2)c(=O)[nH]c1=O,16.2%,i,0.1%,-2.1%,10µM*,-8.8%
COc1ccccc1NC(=O)CSc1nnnn1-c1ccccc1F,-8.8%,?,26.7µM*,-9.0%,-7.0%[0.501 µM],8.4%
C=CCOc1ccc2c(c1)C(=NO)c1cc(OCC=C)ccc1-2,17.9%,-10.2%,5.8%,-21.4%,-17.0%,-29.3%
O=C(O)C1(C(=O)O)CCC1,11.4%,-21.3%,2.9%,-13.7%,.,0.1%
O=C(O)c1ccc(/C=N/NC(=O)c2cc(-c3ccc4c5c(cccc35)CC4)n[nH]2)cc1,-13.6%,-17.2%,?,?,?,50.1µM*
O=C(O)c1ccc(N/N=C/C2=Cc3ccccc3OC2)cc1,-10.0%,9.6%,23.8µM*,-29.4%[11.4 µM],50.1µM*,-37.0%
Cc1ccc2nc(CN(C)C(=O)[C@@H](Cc3ccccc3)NC(=O)[C@H]3O[C@@H](n4cnc(C(N)=O)n4)[C@H](O)[C@@H]3O)[nH]c2c1,.,-2.6%,.,.,.,.
COc1cccc(C2CC3(CC(C)(C)NC(=S)N3)Oc3cc(O)ccc32)c1 (stereo not given),1.5%,?,-13.7%,-33.8%,?,?
CCCS(=O)(=O)NC(=O)C1(C)CCN(C(=O)c2ccc(OC(F)F)cc2)C1 (stereo not given),.,-23.7%,4.4%,.,.,.
COC(=O)c1ccc(C2C(C(=O)c3ccco3)=C(O)C(=O)N2CC2CCCO2)cc1 (stereo not given),31.4%,?,1.0%,17.6%,44.7µM*,-24.4%
COc1ccc(NC(=O)C2CC(c3ccc(OC)c(OC)c3)=NO2)cc1OC (stereo not given),10.7%,0.0%,-3.7%,-21.6%,?,-25.5%
CCOc1ccc(-c2nonc2NC(=O)c2oc3cc(C)ccc3c2C)cc1OCC,27.5%,-8.9%,.,-8.3%,?,-1.7%
COc1ccc(NCc2ccsc2)cc1,-19.1%,i,-3.9%,56.2µM*,35.5µM*,17.8µM*
CCOC(=O)C1=C(COC(=O)COc2ccc(OCC)cc2)NC(=O)NC1C (stereo not given),2.3%,-14.9%,-3.4%,-13.8%,?,8.5%
